Only some compounds are listed: those with a hit (about 19% of all), similar ones and a draw of the others.
KB-V1 MDR tox: qHTS assay for MDR1-selective chemotherapeutics: Primary screen using the drug-selected MDR subline cells KB-V1; 400,000 tested, 3.4% active; Potency, µM (doses to about 46.1 µM), most hits filed as cytotoxic; KB-V1 MDR cells viability, CellTiter-Glo, 72 h; AID 1347076, 2019; also: nearly all actives have a fitted effect of over 60% in size
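KB-V1 cells (P-gp-expressing MDR subline of KB-3-1) in phenol-red-free DMEM with 10% FBS were exposed to library compounds over a concentration series for 72 h at 37 degrees C. Viability read by CellTiter-Glo luminescence; concentration-effect curves fitted after normalization.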
HT1080 IDH1KD tx: qHTS for induction of synthetic lethality in tumor cells producing 2HG: qHTS for the HT-1080-IDH1KD cell line; HT-1080 IDH1 knockdown viability, ATP luminescence, 48 h; Potency, µM (doses to about 46.1 µM), for the others: at the highest dose activity, negative = toxicity, most hits filed as cytotoxic; 360,000 tested, 2% active;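 also: 0% = DMSO wells and -100% = cell-free medium wells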
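After a 2 h attachment period, IDH1KD HT-1080 cells took pin-transferred compound for 48 h at 37 °C; ATP-based luminescence after 10 min room-temperature reagent incubation reported viability.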
DT40 TDP1 CPT: qHTS for Inhibitors of human tyrosyl-DNA phosphodiesterase 1 (TDP1): qHTS in cells in presence of CPT; chicken DT40 Tdp1-/-;hTDP1 cells + 20 nM CPT, ATP luminescence, 48 h; Potency, µM (top dose mostly 46.2 µM), inactives show at the top dose activity change, negative = growth inhibition, usual class: inhibitors; 420,000 tested, 12% active; also: nearly all actives have a fitted effect of over 55% in size
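Chicken DT40 Tdp1-/- cells stably complemented with human TDP1 were seeded at 400 cells/well in medium containing 20 nM camptothecin, exposed to pin-transferred compounds, and grown at 37 °C for at least 48 hr. Viability was read as ATP luminescence.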
KB-3-1 tox: qHTS assay for MDR1-selective chemotherapeutics: Primary screen using the parental adenocarcinoma cell KB-3-1; KB-3-1 viability, CellTiter-Glo ATP luminescence, 72 h; Potency, µM (series often up to 46.1 µM), most hits filed as cytotoxic; 400,000 tested, 1.4% active; AID 1347075, 2019; also: nearly all actives have a fitted effect of over 60% in size
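72 h, 37 °C compound treatment of KB-3-1 parental cells; CellTiter-Glo added, 10 min, luminescence read. Data corrected against DMSO-only plates and normalized before curve fitting.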
DT40 TDP1 no CPT: qHTS for Inhibitors of human tyrosyl-DNA phosphodiesterase 1 (TDP1): qHTS in cells in absence of CPT | DT40 Tdp1-/- hTDP1 cells, no CPT, ATP luminescence, 48 h | Potency, µM (highest dose often 46.2 µM), inactives show at the highest dose activity change, negative = growth inhibition, usual class: inhibitors | 420,000 tested, 15% active | AID 686978, 2013; also: nearly all actives have a fitted effect of over 55% in size
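Growth of hTDP1-complemented DT40 Tdp1-knockout cells is measured by ATP luminescence after at least 48 hr compound exposure at 37 °C, with DMSO substituting for the 20 nM CPT used in the parallel screen.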
HT1080-NT tox: qHTS for induction of synthetic lethality in tumor cells producing 2HG: qHTS for the HT-1080-NT fibrosarcoma cell line; HT-1080-NT fibrosarcoma viability, CellTiter-Glo ATP luminescence, 48 h; Potency, µM (top dose mostly 46.1 µM), for inactives: top-dose activity, negative = less viability, hits mostly cytotoxic; 360,000 tested, 1.6% active;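 also: NT is the 2HG producing partner of a matched IDH1 knockdown line; 0% = DMSO-treated cells and -100% = media-only wells without cells; nearly all actives have a fitted effect of over 55% in size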
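750 cells/well, RPMI + 5% FBS; 2 h settle, compound pin-transfer, 48 h at 37 degrees C. CellTiter-Glo 10 min RT, luminescence. Normalized to DMSO and media-only wells.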
Numbers without * were called inactive; i = inactive; ? = inconclusive; · = no result given; [ ] = another dose, or the depositor's remark. Calls follow the shape of the dose curve; as a rule, active = well fitted curve in the direction sought with a large enough effect; inconclusive = small, poorly fitted or top-dose-only effect, or another doubt; inactive = no such curve, though single readings can be large; an effect the other way counts as inactive or inconclusive. Unless noted, % is scaled to controls: 0 for no effect and ±100 for the full control effect; potency is read from the fitted curve at half-maximal effect.

SMILES	KB-V1 MDR tox	HT1080 IDH1KD tx	DT40 TDP1 CPT	KB-3-1 tox	DT40 TDP1 no CPT	HT1080-NT tox
O=C(NCc1ccc(F)cc1)c1cc2c(s1)-c1ccccc1SC2	·	·	-107%	·	?	·
CCOc1ccc(Cl)cc1-c1cc(C(=O)Nc2ccc(OC)cc2OC)[nH]n1	i	4%	?	i	18µM*	-2%
Cc1cccc(CC(=O)NC2CC(=O)N(c3ccccc3)C2)c1 (configuration not stated)	·	·	4%	·	0%	·
COc1ccc(C(NC(=O)CN2C(=O)NC3(CCc4ccccc43)C2=O)c2ccc(OC)cc2)cc1 (configuration not stated)	i	-13%	?	i	?	-7%
COC(=O)c1ccccc1NC(=O)CCCS(=O)(=O)c1nc(-c2ccccc2OC)cc(C(F)(F)F)n1	i	·	0%	i	-21%	·
COCCNC(=O)C1CCN(Cc2cc3ccccc3n2Cc2ccc(C)cc2)CC1	i	·	16µM*	i	21µM*	·
CCOC(=O)C1CCN(c2c(NCc3ccc(C(=O)N(C)Cc4ccccc4)cc3)c(=O)c2=O)CC1	i	-2%	-12%	i	-20%	-2%
COc1ccccc1-c1ccc([C@@H]2C[C@H]3[C@H](CON3C)CN2C(=O)c2ccco2)cc1	i	2%	-12%	i	?	5%
CC1CCc2c(sc(NC(=O)/C=C/c3cccs3)c2C(=O)O)C1 (configuration not stated)	i	?	-25%	18µM*	-8%	2%
CCCC(=O)NC(=S)Nc1ccc(N2CCN(C(=O)c3cccs3)CC2)cc1	?	?	16µM*	i	15µM*	?
C[C@H](CO)N1C[C@H](C)[C@@H](CN(C)S(C)(=O)=O)Oc2c(NC(=O)Nc3ccc(C(F)(F)F)cc3)cccc2C1=O	i	-6%	23µM*	i	?	-23%
O=C(c1ccc2c(c1)N(Cc1cccc(Cl)c1)C(=O)c1ccccc1S2(=O)=O)N1CCCCCC1	·	·	18µM*	·	23µM*	·
Cc1ccc(CC(=O)Nc2ccccc2-c2ccccc2)cc1C	21µM*	15%	?	i	?	12%
CCOc1ccccc1CNC(=O)c1ccc(Cn2c(=O)c3cccn3c3cccnc32)cc1	·	·	-21%	·	0%	·
CC(CN)(NS(=O)(=O)c1ccccc1)c1ccccc1 (configuration not stated)	i	-4%	?	i	-1%	1%
CC(=O)NC(c1ccc(Cl)cc1)c1ccc2cccnc2c1O (configuration not stated)	?	?	4.1µM*	i	2.6µM*	?
COC(=O)/C(=C1/Oc2ccc(C(C)(C)C)cc2S1)C(F)(F)F	?	?	-3%	i	22%	31%
Cc1cc(C)c(S(=O)(=O)N2CCN(C(=O)c3c(C)nn(-c4ccccc4)c3Cl)CC2)c(C)c1	5.2µM*	-1%	?	?	?	-5%
O=S1(=O)CC(O)C(NCc2ccco2)C1 (configuration not stated)	i	0%	16%	i	3%	-1%
Cc1cc(=O)[nH]c(SCC(=O)Nc2nc(-c3ccccc3)cs2)n1	i	-1%	-14%	i	-7%	2%
COc1ccc(NS(=O)(=O)c2ccc(Br)s2)cc1OC	21µM*	-30%	?	i	?	-22%
O=C(COC(=O)c1cccc(O)c1)Nc1ccc(OC(F)F)cc1	i	-1%	2%	i	-28%	-6%
COc1cc(/C=N/NC(=O)c2ccc(CN3C(=O)c4cccc5cccc3c45)cc2)cc(OC)c1O	i	?	13µM*	?	?	-29%
CN(C)c1nc(-c2ccccc2C(F)(F)F)nc2ccccc12	·	·	-12%	·	-14%	·
COc1cc(CNc2ccc3[nH]c(=O)[nH]c3c2)ccc1OCc1ccc(F)cc1Cl	i	-13%	?	i	?	?
SMILES	KB-V1 MDR tox	HT1080 IDH1KD tx	DT40 TDP1 CPT	KB-3-1 tox	DT40 TDP1 no CPT	HT1080-NT tox
Cc1nc2ccccn2c1-c1ccnn1S(=O)(=O)c1ccc(F)cc1	i	-13%	21µM*	?	12µM*	?
Cn1c(SCC(=O)c2ccc3c(c2)OCO3)nnc1C1COc2ccccc2O1 (configuration not stated)	?	8%	21µM*	i	16µM*	-1%
COCc1ccc(C(=O)Nc2cccc(S(=O)(=O)N(C)c3ccccc3)c2)cc1	?	-16%	18µM*	i	18µM*	6.5µM*
COc1cc2ncc3c(-c4ccccc4)nn(-c4ccc(C)cc4)c3c2cc1OC	?	·	16µM*	i	16µM*	·
CCCCCN1C=CC(=C2C(=O)c3ccccc3C2=O)C=C1	9.2µM*	9.2µM*	13µM*	i	?	23µM*
COc1ccc(NC(=S)Nc2ccc(Oc3ccccc3)cc2)cc1	i	-8%	23µM*	i	?	-6%
C[C@H](CO)N1C[C@H](C)[C@@H](CN(C)S(=O)(=O)c2ccccc2)Oc2ccc(NC(=O)NC3CCCCC3)cc2C1=O	i	-5%	?	i	21µM*	-2%
Cc1ccnc2c(Cl)cccc12	i	·	?	i	1%	·
COc1ccc(NC(=O)c2c(C)oc3ccc(O)c(CN4CCN(C)CC4)c23)cc1Cl	i	·	16µM*	i	18µM*	·
c1ccc(Nc2nc(-c3ccncc3)nc3ccccc23)cc1	i	13%	-2%	i	-19%	-5%
Brc1ccc(-c2nc(N/N=C/c3cccnc3)c3ccccc3n2)cc1	?	?	12µM*	?	13µM*	?
CC(C)Oc1ccc(CNC(=O)Cn2nc(N3CCN(c4ccccc4)CC3)ccc2=O)cc1	i	·	?	i	?	·
Cc1ccc(S(=O)(=O)NC(=O)C2(C)CCN2C(=O)c2ccccc2)nc1 (configuration not stated)	i	21%	14%	i	4%	1%

Screening results from PubChem BioAssay.
